# Measurements as given in paper PMC11062922 (Nature Chemical Biology, 2023).
# Read-outs that look alike come from different tables or passages of the source.
# Key:
# Design in all cases: species or system human, MV4-11 + K-562 + COLO205 + SK-N-BE2 + OVCAR-8
# [1] = system: AKT1; settings: read-out: apparent Kd; compound concentrations: 100 nM and 1000 nM (sheet 'Samples'), CATDS: 3.7255828319427503E-2; n = 1
# [2] = system: AKT2; settings: read-out: apparent Kd; compound concentrations: 100 nM and 1000 nM (sheet 'Samples'), CATDS: 4.5642212363568399E-2; n = 1
# [3] = system: BMPR1B; settings: read-out: apparent Kd, n = 1
# [4] = system: RIOK2; settings: read-out: apparent Kd; compound concentrations: 100 nM and 1000 nM (sheet 'Samples'), CATDS: 4.3222091528321002E-2; n = 1
# [5] = system: AURKB; settings: read-out: apparent Kd; compound concentrations:100 nM and 1000 nM (sheet 'Samples'); n = 1
# [6] = system: DDR2; settings: read-out: apparent Kd; compound concentrations:100 nM and 1000 nM (sheet 'Samples'); n = 1
# [7] = system: EPHB1; settings: read-out: apparent Kd, n = 1
# [8] = system: TGFBR1; settings: read-out: apparent Kd, n = 1
# [9] = system: JAK2; settings: read-out: apparent Kd, compound concentrations: 100 nM and 1000 nM (sheet 'Samples'), n = 1
# [10] = system: PRKD3; settings: read-out: apparent Kd, compound concentrations: 100 nM and 1000 nM (sheet 'Samples'), n = 1
# [11] = system: BTK; settings: read-out: apparent Kd, n = 1
# [12] = system: EPHB6; settings: read-out: apparent Kd, n = 1
# [13] = system: MAPK14; settings: read-out: apparent Kd; compound concentrations:100 nM and 1000 nM (sheet 'Samples'); n = 1
# [14] = system: CDK17; settings: read-out: apparent Kd, compound concentrations: 100 nM and 1000 nM (sheet 'Samples'), n = 1
# [15] = system: FLT4; settings: read-out: apparent Kd, compound concentrations: 100 nM and 1000 nM (sheet 'Samples'), n = 1
# [16] = system: PLK4; settings: read-out: apparent Kd, compound concentrations: 100 nM and 1000 nM (sheet 'Samples'), n = 1
# [17] = system: PRKD2; settings: read-out: apparent Kd, compound concentrations: 100 nM and 1000 nM (sheet 'Samples'), n = 1
# [18] = compound concentrations:100 nM and 1000 nM (sheet 'Samples')
smiles,measurement,setting,value
COc1ccc(Nc2nccc(N3CCC(NC(=O)Nc4ccc5c(c4)OCO5)C3)n2)cc1 (stereo not drawn) [GSK1379745A],potency estimated from few doses,[1],1.76 µM
same,potency estimated from few doses,[2],1.15 µM
same,potency estimated from few doses,"[3]; compound concentrations: 100 nM and 1000 nM (sheet 'Samples'), CATDS: 0.106136196425884",0.316 µM
same,potency estimated from few doses,[4],1.28 µM
CCn1cc(-c2ccnc3[nH]c(-c4cccc(CN(C)C)c4)cc23)c(-c2ccc(NC(=O)N(C)C)cc2)n1 [GSK1070916],potency estimated from few doses,[5],0.594 µM
same,potency estimated from few doses,[6],1.83 µM
Cc1ccc(O)cc1Nc1ccnc2cc(-c3ccccn3)ccc12.Cl [GW440139A],potency estimated from few doses,"[3]; compound concentrations: 100 nM and 1000 nM (sheet 'Samples'), CATDS: 2.7107507605443299E-2",0.941 µM
same,potency estimated from few doses,"[7]; compound concentrations: 100 nM and 1000 nM (sheet 'Samples'), CATDS: 5.4162955802276501E-2",0.0677 µM
same,potency estimated from few doses,"[8]; compound concentrations: 100 nM and 1000 nM (sheet 'Samples'), CATDS: 4.4422303259643102E-2",0.115 µM
NC1=NC(=O)/C(=C/c2ccc3ncccc3c2)S1 [RO4569139-000],potency estimated from few doses,[9]; CATDS: 8.9240627559774202E-2,0.708 µM
same,potency estimated from few doses,[10]; CATDS: 6.7072777002688294E-2,1.93 µM
CCN(CC)CCOc1ccc(Nc2ncc3cc(-c4c(Cl)cccc4Cl)c(=O)n(C)c3n2)cc1 [SB-601273],potency estimated from few doses,[3]; [18],0.239 µM
same,potency estimated from few doses,[11]; [18],0.318 µM
same,potency estimated from few doses,[6],0.319 µM
same,potency estimated from few doses,[7]; [18],0.0106 µM
same,potency estimated from few doses,[12]; [18],0.175 µM
same,potency estimated from few doses,[13],0.678 µM
same,potency estimated from few doses,[8]; [18],0.27 µM
CC(=O)N1CCN(c2ccc(Nc3nccc(-c4sc(C(C)C)nc4-c4cccc(NS(=O)(=O)c5ccccc5)c4)n3)cn2)CC1 [GSK1645872A],potency estimated from few doses,"[3]; compound concentrations: 100 nM and 1000 nM (sheet 'Samples'), CATDS: 3.2416583266463302E-2",0.615 µM
same,potency estimated from few doses,[14]; CATDS: 3.2303603060191699E-2,0.62 µM
same,potency estimated from few doses,"[12]; compound concentrations: 100 nM and 1000 nM (sheet 'Samples'), CATDS: 2.50190585057842E-2",1.23 µM
same,potency estimated from few doses,[15]; CATDS: 2.4036705391895501E-2,1.41 µM
same,potency estimated from few doses,[16]; CATDS: 4.4195990908193997E-2,0.331 µM
same,potency estimated from few doses,[17]; CATDS: 6.4833229163543699E-2,0.179 µM
same,potency estimated from few doses,[10]; CATDS: 5.5326802343899903E-2,0.227 µM
CN1CCN(c2ccc(Nc3nc(N)c(C(=O)c4ccc5c(c4)OCCO5)s3)cc2)CC1 [RO0505124-000],potency estimated from few doses,[9]; CATDS: 0.61009142123011895,0.0501 µM
CC(C)c1nc(-c2cccc(NS(=O)(=O)c3c(F)cccc3F)c2)c(-c2ccnc(Nc3ccc(N4CCOCC4)nc3)n2)s1.Cl [GSK1723980B],potency estimated from few doses,"[11]; compound concentrations: 100 nM and 1000 nM (sheet 'Samples'), CATDS: 1.5505297907028599E-2",1.26 µM
same,potency estimated from few doses,[14]; CATDS: 1.84448623420372E-2,0.647 µM
same,potency estimated from few doses,"[12]; compound concentrations: 100 nM and 1000 nM (sheet 'Samples'), CATDS: 2.4657232775903402E-2",0.294 µM
same,potency estimated from few doses,[15]; CATDS: 3.28978835638193E-2,0.161 µM
same,potency estimated from few doses,[16]; CATDS: 6.4259568423255198E-2,0.0548 µM
same,potency estimated from few doses,[17]; CATDS: 3.4388885610582398E-2,0.149 µM
same,potency estimated from few doses,[10]; CATDS: 3.3451662470077102E-2,0.156 µM
